Assay [1] in a line: Primary qHTS for inhibitors of nuclear receptor binding SET domain protein 2 (NSD2) in an isogenic RCH-ACV NSD2 p.E1099K mutant (9B) (AID 1645876). Further: nearly all actives have a fitted effect of over 70% in size. Further: potency means the concentration at half of the fitted maximal effect.
Assay [2] in a line: Primary qHTS for inhibitors of nuclear receptor binding SET domain protein 2 (NSD2) in an RCH-ACV wild type WT cells (2C) (AID 1645877). Further: nearly all actives have a fitted effect of over 70% in size. Further: potency means the concentration at half of the fitted maximal effect.
Assay [3] deals with Rap guanine nucleotide exchange factor 3 (Homo sapiens) (UniProt O95398). The assay can be described thus: Confirmatory qHTS for antagonist of cAMP-regulated guanine nucleotide exchange factor 3 (EPAC1) (AID 1645880). Further: potency means the concentration at half of the fitted maximal effect; nearly all actives have a fitted effect of over 55% in size. The note with it: EPAC1 Rap1B-BODIPY-GDP exchange, fluorescence. Put shortly: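 Nucleotide exchange uses 100 nM EPAC1, 250 nM RAP1B-BODIPY-GDP and 50 uM GDP, with compounds in a concentration-titration series. After 5 min at room temperature, fluorescence (480 nm ex/540 nm em) is read every 5 min for 30 min. Data are normalized to control ATA and DMSO.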
Sequence of Rap guanine nucleotide exchange factor 3 (Homo sapiens) (O95398 whole entry, looked up): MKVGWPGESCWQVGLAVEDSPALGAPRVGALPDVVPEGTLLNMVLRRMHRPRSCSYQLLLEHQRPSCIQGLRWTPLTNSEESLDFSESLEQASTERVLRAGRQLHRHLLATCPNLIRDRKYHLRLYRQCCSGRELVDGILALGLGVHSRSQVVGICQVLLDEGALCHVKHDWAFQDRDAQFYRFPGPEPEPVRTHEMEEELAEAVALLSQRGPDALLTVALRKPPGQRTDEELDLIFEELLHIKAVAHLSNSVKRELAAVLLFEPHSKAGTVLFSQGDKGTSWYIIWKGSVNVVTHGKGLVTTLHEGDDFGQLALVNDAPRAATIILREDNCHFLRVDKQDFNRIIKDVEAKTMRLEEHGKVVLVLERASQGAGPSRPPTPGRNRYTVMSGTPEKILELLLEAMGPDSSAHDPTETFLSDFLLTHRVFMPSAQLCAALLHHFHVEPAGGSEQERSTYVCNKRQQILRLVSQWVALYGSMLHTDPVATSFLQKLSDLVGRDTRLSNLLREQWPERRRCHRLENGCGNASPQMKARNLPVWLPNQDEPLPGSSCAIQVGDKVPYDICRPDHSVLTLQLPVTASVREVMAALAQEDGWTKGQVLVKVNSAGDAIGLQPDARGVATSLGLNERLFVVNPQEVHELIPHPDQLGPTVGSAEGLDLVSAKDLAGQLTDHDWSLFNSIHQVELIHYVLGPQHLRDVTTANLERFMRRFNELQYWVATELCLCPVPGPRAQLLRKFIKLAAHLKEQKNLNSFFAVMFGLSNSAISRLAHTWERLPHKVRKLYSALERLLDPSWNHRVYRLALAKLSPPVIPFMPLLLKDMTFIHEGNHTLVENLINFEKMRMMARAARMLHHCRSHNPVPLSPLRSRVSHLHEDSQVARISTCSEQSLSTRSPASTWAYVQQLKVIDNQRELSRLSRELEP

The target is the same in assay [4]. The assay can be described thus: Confirmatory qHTS for agonist of cAMP-regulated guanine nucleotide exchange factor 3 (EPAC1) (AID 1645881).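 Further: EPAC1 catalysed release of BODIPY-GDP from Rap1B seen as fluorescence loss; nearly all actives have a fitted effect of over 75% in size.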
Assay [5] deals with Rap guanine nucleotide exchange factor 4 (Homo sapiens) (UniProt Q8WZA2). The assay can be described thus: Confirmatory qHTS for agonist of cAMP-regulated guanine nucleotide exchange factor 4 (EPAC2) (AID 1645884).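 Further: nucleotide exchange releases bodipy-GDP from Rap1 and this lowers its fluorescence; nearly all actives have a fitted effect of over 65% in size.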
Sequence of Rap guanine nucleotide exchange factor 4 (Homo sapiens) (Q8WZA2 whole entry, looked up): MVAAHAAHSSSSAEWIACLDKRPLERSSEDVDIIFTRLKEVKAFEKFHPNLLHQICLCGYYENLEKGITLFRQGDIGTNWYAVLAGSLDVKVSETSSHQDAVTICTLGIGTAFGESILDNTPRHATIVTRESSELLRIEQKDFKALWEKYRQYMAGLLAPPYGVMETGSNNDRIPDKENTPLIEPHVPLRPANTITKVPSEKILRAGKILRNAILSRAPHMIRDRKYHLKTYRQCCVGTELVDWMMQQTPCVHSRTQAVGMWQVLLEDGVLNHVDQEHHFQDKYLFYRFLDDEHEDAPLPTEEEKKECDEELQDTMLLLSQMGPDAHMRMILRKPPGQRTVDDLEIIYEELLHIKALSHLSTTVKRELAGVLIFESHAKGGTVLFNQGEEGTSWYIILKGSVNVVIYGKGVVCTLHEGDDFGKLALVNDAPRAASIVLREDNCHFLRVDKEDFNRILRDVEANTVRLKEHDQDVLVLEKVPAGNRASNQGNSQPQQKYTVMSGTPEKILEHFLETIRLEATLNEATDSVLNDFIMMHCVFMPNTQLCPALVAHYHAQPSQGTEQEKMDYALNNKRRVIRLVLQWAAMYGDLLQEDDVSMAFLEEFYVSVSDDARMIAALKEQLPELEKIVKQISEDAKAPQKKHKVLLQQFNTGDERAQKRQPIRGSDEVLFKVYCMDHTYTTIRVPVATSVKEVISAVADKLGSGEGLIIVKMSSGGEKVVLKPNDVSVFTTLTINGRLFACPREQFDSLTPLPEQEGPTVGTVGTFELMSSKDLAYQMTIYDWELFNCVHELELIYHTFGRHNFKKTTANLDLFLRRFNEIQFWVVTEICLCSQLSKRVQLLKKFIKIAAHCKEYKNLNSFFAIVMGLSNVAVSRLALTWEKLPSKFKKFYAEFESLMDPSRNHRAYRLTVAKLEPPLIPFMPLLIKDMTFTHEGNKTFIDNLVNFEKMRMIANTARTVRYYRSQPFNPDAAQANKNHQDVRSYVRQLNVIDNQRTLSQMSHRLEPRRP
Assay [6] shares this target. The assay can be described thus: Confirmatory qHTS for antagonist of cAMP-regulated guanine nucleotide exchange factor 4 (EPAC2) (AID 1645885). Further: potency means the concentration at half of the fitted maximal effect; nearly all actives have a fitted effect of over 25% in size. Conditions: EPAC2 Rap1B-BODIPY-GDP exchange fluorescence, biochemical.
Assay [7] concerns the target Rap guanine nucleotide exchange factor 3 (Homo sapiens) (UniProt O95398). The assay can be described thus: Counterscreen qHTS for antagonist of cAMP-regulated guanine nucleotide exchange factor 3 (EPAC1) (AID 1645888).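 Further: fluorescence loss as bound BODIPY-GDP is released from Rap1B.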 The procedure, abridged: (§1)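 Measured: fluorescence of BODIPY-GDP bound to Rap1B, which falls as exchange proceeds. Conditions include 50 uM competing GDP, 5 and 30 min reads, and a later cAMP challenge for antagonist detection.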

The target is the same in assay [8]. The assay can be described thus: Counterscreen qHTS for agonist of cAMP-regulated guanine nucleotide exchange factor 3 (EPAC1) (AID 1645889). Further: nearly all actives have a fitted effect of over 40% in size. The procedure, abridged:
as §1

Where “and” joins values, the source holds several entries; their conditions need not be identical. Equal entries are not always repeated. Records with an inconclusive call do not appear. Calls of active or inactive are those of the source. The call rests on the fitted dose curve; in most records, active means well fitted curve in the direction sought with a large enough effect; inconclusive means small, poorly fitted or top-dose-only effect, or another doubt; inactive means no such curve, though single readings can be large; an effect the other way counts as inactive or inconclusive.

As to `COc1cc(C(=O)N2CCC(N3CCN(C)CC3)CC2)ccc1Nc1ncc2c(n1)N(C)c1ccccc1C(=O)N2C`, the Potency in assay [1] was 1.15 µM (active) and 1.48 µM (active); in assay [2], 1.45 µM (active) and 1.86 µM (active).
With `Nc1ccn([C@@H]2CS[C@H](CO)O2)c(=O)n1`, the Potency entry in assay [1] and in assay [2] was “inactive” in each case.
Consider `Cc1coc2c1C(=O)C(=O)c1c-2ccc2c1CCCC2(C)C`, for which, in assay [1], the Potency result was “inactive”. In addition, the Potency in assay [3] was 53.6 µM (active); in assay [6], 30.1 µM (active). In addition, the molecule was classed as inactive in assay [4], in assay [5], in assay [7] and in assay [8].
With `CCOc1ccccc1OCCNC(C)Cc1ccc(OC)c(S(N)(=O)=O)c1` (configuration not stated), the Potency result in assay [1] and in assay [2] was “inactive” throughout.
For `O=C(O)CCCc1c[nH]c2ccccc12`, the Potency result in assay [1] and in assay [2] was “inactive” throughout.
As to `CCn1nnc2c(N3CCOCC3)nc(-c3ccc(NC(=O)Nc4ccc(C(=O)N5CCN(C)CC5)cc4)cc3)nc21`, the Potency in assay [1] was 18.3 nM (active) and 41.7 nM (active); in assay [2] it was 46.1 nM (active) and 59 nM (active).
On to `CN1CC[C@@H](c2c(O)cc(O)c3c(=O)cc(-c4ccccc4Cl)oc23)[C@@H](O)C1`, for which the figures for the Potency in assay [1] and in assay [2] were 372 nM (active) and 332 nM (active), respectively.
For the molecule `CNC(=O)CN1CCC(Oc2cc3c(Nc4cccc(Cl)c4F)ncnc3cc2OC)CC1`, the Potency was 16.3 µM (active) and 18.6 µM (active) in assay [1]; 18600 nM (active) in assay [2].
Regarding `NC(=O)Nc1cc(-c2cccc(F)c2)sc1C(=O)N[C@H]1CCCNC1`, the Potency was 81.7 nM (active) and 74.2 nM (active) in assay [1]; 81.7 nM (active) and 74.2 nM (active) in assay [2].
In the case of `NC(=O)c1c(OCc2c(F)cc(Br)cc2F)nsc1NC(=O)NCCCCN1CCCC1`, the Potency in assay [1] was 10500 nM (active); in assay [2] it was 7420 nM (active).
The like results for `CCc1c2c(nc3ccc(O)cc13)-c1cc3c(c(=O)n1C2)COC(=O)[C@]3(O)CC` were, in that order, 8.3 nM (active) and 4.7 nM (active).
Consider `Cc1c(CN2CCN(S(C)(=O)=O)CC2)sc2c(N3CCOCC3)nc(-c3cnc(N)nc3)nc12`, for which the Potency in assay [1] was 29 nM (active) and 74.2 nM (active); in assay [2], 32.5 nM (active) and 118 nM (active).
For the molecule `Nc1cc(C(F)(F)F)c(-c2cc(N3CCOCC3)nc(N3CCOCC3)n2)cn1`, the Potency is 578 nM (active) and 1.18 µM (active) in assay [1]; 728 nM (active) and 934 nM (active) in assay [2].
Consider `CCNC(=O)Nc1ccc2ncc(Nc3ccc(C)cc3)nc2n1`, for which the Potency result in assay [1] and in assay [2] was “inactive” in each case.
With `c1cc(-c2cnn3cc(-c4ccc(OCCN5CCCCC5)cc4)cnc23)ccn1`, the Potency was 3.66 µM (active) and 3.72 µM (active) in assay [1]; 2.91 µM (active) and 3.32 µM (active) in assay [2].
With `CC(=O)SC[C@@H](C)C(=O)N1CCC[C@H]1C(=O)N[C@@H](Cc1ccccc1)C(=O)O`, the Potency entry in assay [1] and in assay [2] was “inactive” each time.

(Values after PubChem BioAssay (NCATS).)
